High-throughput results (PubChem)
Vaccinia Venus: qHTS for Stage-Specific Inhibitors of Vaccinia Orthopoxvirus: Venus Reporter Primary qHTS. actives 0.46% (n = 330,000). AID 720580, 2013. Vaccinia virus Venus reporter expression, fluorescence. Potency, µM (highest dose often 36.5 µM), usual class: inhibitors; calls by dose curve; tested in A549 cells; further: nearly all actives have a fitted effect of over 30% in size
MARV entry inh: qHTS for inhibitors of binding or entry into cells for Marburg Virus | AID 540276, 2011 | actives 1.8% (n = 300,000) | Marburg virus pseudotyped entry inhibition, cell reporter | Potency, µM (highest dose often 37.8 µM), hits mostly inhibitors; calls by dose curve; tested in HEK293 cells
HCV inhibitor: qHTS Assay for Inhibitors of Hepatitis C Virus (HCV) | Huh7.5.1 HCVcc-Cre infection, luciferase reporter, 44 h | Potency, µM (doses to about 41.8 µM), actives largely listed as inhibitors | actives 3.4% (n = 340,000) | AID 651820, 2012; active means well fitted inhibition curve with a large enough effect; inconclusive means small, poorly fitted or top-dose-only effect, or another doubt; inactive means no such curve, though single readings can be large or run the other way
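Whole-lifecycle infectious HCVcc-Cre system; cells 1,000/well, compound then virus (~0.5 moi) added 4 h after plating, 44 h culture. Luciferase read 15 sec following 15 min substrate incubation, room temp.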
Vaccinia mCherry: qHTS for Stage-Specific Inhibitors of Vaccinia Orthopoxvirus: mCherry Reporter Primary qHTS | Potency, µM (doses to about 36.5 µM), usual class: inhibitors | Vaccinia virus mCherry reporter infection, fluorescence | AID 720579, 2013 | actives 0.63% (n = 310,000); calls by dose curve; tested in A549 cells; further: nearly all actives have a fitted effect of over 35% in size
HCMV inh: qHTS Assay for inhibitors of the human cytomegalovirus (HCMV); HFF cells, HCMV-luciferase reporter, 72 h; stronger effect = lower value; activity change, negative = inhibition, % at 57.5 µM; actives 4.5% (n = 410,000); in the data active means activity change below about -60%; inconclusive means no clear call, values can overlap the other calls; inactive means above about -39%
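Steps: HFFs plated, 16 h 37C; compounds added; HCMV-luciferase added to MOI 1 PFU/cell; 72 h 37C; OneGlo reagent, 5 min room temperature; luminescence read, normalized to controls.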
LASV entry inh: qHTS for Inhibitors of binding or entry into cells for Lassa Virus; Potency, µM (series often up to 37.9 µM), hits mostly inhibitors; actives 1.2% (n = 300,000); AID 540256, 2011; Lassa virus pseudotype entry inhibition, cell reporter; calls by dose curve; tested in HEK293 cells; further: nearly all actives have a fitted effect of over 50% in size
Hits are given with their value; . = inactive; ? = inconclusive; / = no result shown; + = active, no number; ! = not active in a repeat; [ ] = another dose, or the depositor's remark. Hits are enriched below; roughly 7.8% of the tested compounds scored in any of these assays.

SMILES	Vaccinia Venus	MARV entry inh	HCV inhibitor	Vaccinia mCherry	HCMV inh	LASV entry inh
O=C(C[N+]1(CC(O)c2ccccc2)CCCCC1)c1ccccc1 (centres undefined)	.	/	/	.	/	/
Cc1ccc(SCCNC(=O)c2ccc(C)c(S(=O)(=O)Nc3cccc(C)c3)c2)cc1	.	?	.	.	-70	?
O=c1oc2ccccc2cc1-c1nc2c(s1)CCCC2	/	?	.	/	.	2.9µM
COc1ccc(NC(=O)CSc2nnc3c(n2)[nH]c2ccc(S(=O)(=O)N(C)C)cc23)c(OC)c1	.	/	/	.	/	/
COC(=O)c1cc(OC)c(OC)cc1NC(=O)c1ccc2c(c1)CCN2S(=O)(=O)c1ccccc1	.	?	/	.	.	.
CC(C)(C)c1cc(C(=O)NNc2cc(C(F)(F)F)ccc2Cl)n(Cc2ccccc2)n1	?	?	?	?	-90	?
Cc1cccc(C#CC2=CC(=O)CC(C)(C)C2)c1	.	/	/	.	-100	/
Nc1nonc1-n1nnc(C(=O)N/N=C/c2cccc(Cl)c2)c1-c1ccc2c(c1)OCO2	.	.	.	.	+	.
COc1ccc(CCNc2oc(COc3ccc(Br)cc3)nc2C#N)cc1OC	.	/	?	.	.	/
CC(NC(=O)CN1C(=O)NC2(CCCCCC2)C1=O)c1ccccc1 (centres undefined)	.	?	?	.	-61	.
COc1cccc(S(=O)(=O)Nc2ccc(C(=O)Nc3ccncc3)cc2)c1	.	?	.	.	.	?
O=C1CCSC2(C(=O)N(Cc3ccc(F)cc3)c3ccccc32)N1c1ccc(F)c(F)c1 (centres undefined)	.	/	/	.	.	.
COc1ccccc1/C=N/NC(=O)c1nnn(-c2nonc2N)c1-c1cccs1	/	/	.	/	/	/
Cc1ccccc1/C=N/Nc1nc2ccccc2[nH]1	.	.	.	?	.	?
CCOC(=O)C1=C(N)N2C(=O)C(C)SC2=C(C(=O)OC)C1c1cccc(OC)c1 (centres undefined)	/	/	.	/	-86	/
COc1cc(CN2CCC3(CCC(CNC(=O)c4ccccc4)O3)CC2)cc(OC)c1 (centres undefined)	.	/	/	.	/	/
CC(C)(C)c1ccc(Cn2cnc(-c3ccc([N+](=O)[O-])cc3)c2)cc1	.	?	?	.	.	8.9µM
Cc1nn2c(=O)cc(COC(=O)c3cccc(NC(=O)c4cccs4)c3)nc2s1	.	/	/	.	.	.
CC(=O)NCCc1ccc(S(=O)(=O)Nc2ccc3c(c2)OCCO3)cc1	.	.	.	.	-64	.
CCOc1ccccc1NC(=O)c1cc2c(=O)oc3ccccc3c2s1	.	/	/	.	.	?
COc1ccc(Cl)cc1NC(=O)c1cnc2sc(N3CCOCC3)nn2c1=O	.	/	/	.	.	.
Cc1ccc(N2CCN(C(=O)c3ccccc3NC(=O)c3ccccc3C(=O)O)CC2)cc1	.	.	.	.	-103.0	?
CN1CCN(CCC(=O)N2c3ccccc3Sc3ccc(C(F)(F)F)cc32)CC1	.	?	5.6µM	.	.	.
Nc1nc(SCc2ccccc2)c2ncn(CCO)c2n1	.	.	.	.	.	.
CCCCNc1ccc2c(c1)OC[C@@H](CC(C)C)NS2(=O)=O	/	/	/	/	.	/
SMILES	Vaccinia Venus	MARV entry inh	HCV inhibitor	Vaccinia mCherry	HCMV inh	LASV entry inh
CCOC(=O)N1CCc2c(sc3c2c(=O)n(-c2ccccc2C(F)(F)F)c(=O)n3Cc2ccccc2C)C1	.	.	/	.	-100.7	.
Cc1ccc(NC(=O)c2cc(C)n(-c3cccc(C)c3)c2C)cc1	.	6.51µM	?	.	.	10µM
CC(=O)N1Cc2cc(C(=O)NCC(F)(F)F)nc(-c3cccc(-c4cccnc4)c3)c2[C@@H]1CCO	.	/	/	.	-81	/
O=C(Nc1cccc([N+](=O)[O-])c1)c1cccc(C(=O)Nc2cccc([N+](=O)[O-])c2)c1	?	/	.	.	.	/
O=C1C(c2ccc(F)cc2)N(Cc2ccccc2Cl)C(=O)CN1C1CCCCC1 (centres undefined)	.	/	/	.	.	.
Cc1ccccc1CSc1ncc(CO)n1Cc1ccc(F)cc1	.	/	/	.	.	.
CNC(=S)NC1CC2CCCC(C1)N2Cc1ccc(C)cc1 (centres undefined)	/	4.61µM	?	/	.	.
COc1ccc(Cl)cc1NC(=O)Nc1cccc([N+](=O)[O-])c1C	.	?	16µM	.[1.46 µM]	.	?
Cc1c(C(=O)NCCCN2CCCC2=O)oc2ccc(S(=O)(=O)N3CCOCC3)cc12	/	.	.	/	.	.
COc1ccc([C@]23Cc4cc(C#N)ccc4[C@H](O2)C2=C(CC4(CCCCC4)OC2=O)O3)cc1	/	.	/	/	/	/
O=C(N/N=C/c1cccs1)c1n[nH]c2c1CCCC2	?	?	.	?	-85.4	2.24µM
Cc1nn(CC(=O)NCc2cccc(Br)c2)c(=O)c2c1sc1ccccc12	.	.	/	.	.	.
Nc1ccc(-c2nc3ccccc3[nH]2)cc1	.	/	.	.	.	/
Cn1c(=O)[nH]c(=O)c2c1nc(N1CCNCC1)n2Cc1ccccc1	.	?	.	.	.	?
Cc1cc(C)nc(SCc2nnc(SCC(=O)N3CCCc4ccccc43)o2)n1	.	.	?	.	.	.
C[C@H]1CN([C@@H](C)CO)C(=O)CCCn2cc(nn2)CO[C@@H]1CN(C)C(=O)c1ccc2ccn(C)c2c1	/	/	/	/	.	/
COc1ccc(C(=O)CSc2nnc(CNc3ccc(C)cc3C)n2Cc2ccco2)cc1	/	.	6.3µM	/	.	?
CC(OC(=O)c1ccccc1NCCO)C(=O)Nc1ccc(S(=O)(=O)N2CCOCC2)cc1 (centres undefined)	.	.	8.9µM	.	.	.
O=C(Cc1c[nH]c2ccccc12)Nc1nnc(C2CC2)s1	.	?	.	?	-80	3.5µM
O=C(CSc1ccc2ccccc2n1)N/N=C/c1ccccc1O	/	/	?	/	-100	/
Oc1cc(-c2cccs2)cc2c1OCCN(Cc1cn[nH]c1-c1ccc(Cl)cc1)C2	.	/	/	.	/	/
CC(CN1c2ccccc2Sc2ccccc21)N(C)C (centres undefined)	.	1.1µM	.[8.37 µM]	.	.	?
O=C(Nc1ccccc1Cl)c1cc2c(-c3ccccc3)nn(-c3ccccc3)c2s1	.	.	/	.	.	.
COc1ccc(NC(=O)c2cccc([N+](=O)[O-])c2)cc1	.	.	?	.	.	?
O=C(CCS(=O)(=O)c1ccccc1)Nc1nc(-c2ccccn2)cs1	?	/	?	10µM	-103	/
OC[C@H]1O[C@H](c2ccccc2)C=C[C@H]1OCc1cccc(Br)c1	/	.	/	/	/	/
CC(=O)c1c(C)oc2ccc(N(C(=O)Oc3ccccc3)S(=O)(=O)c3ccccc3)cc12	.	/	/	.	.	?
COc1ccnc(Oc2ccc(F)cc2)c1C(=O)N/C=N/OCc1ccc(Cl)cc1Cl	.	13µM	.	.	.	.
